Results filed as inconclusive are left out. A call without a number means that no potency is given here. Activity calls are given as the source filed them. Calls follow the shape of the dose curve; as a rule, active = well fitted inhibition curve with a large enough effect; inconclusive = small, poorly fitted or top-dose-only effect; inactive = flat fitted curve, though single readings scatter.

Glutathione peroxidase 1 (Homo sapiens), sequence (P07203 whole entry, looked up): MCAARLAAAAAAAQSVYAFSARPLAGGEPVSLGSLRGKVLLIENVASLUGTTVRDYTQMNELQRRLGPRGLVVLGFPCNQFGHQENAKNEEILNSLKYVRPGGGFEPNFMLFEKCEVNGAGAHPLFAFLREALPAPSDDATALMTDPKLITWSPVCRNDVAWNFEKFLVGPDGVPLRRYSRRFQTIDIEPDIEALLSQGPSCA

This experiment deals with Glutathione peroxidase 1 (Homo sapiens) (UniProt P07203). The experiment is described as follows: Primary qHTS Assay for Inhibitors of Recombinant Selenoprotein Glutathione Peroxidase 1 (GPX1) (AID 1845191). Also: nearly all actives have a fitted effect of over 65% in size. Conditions: recombinant GPX1, GR-coupled NADPH fluorescence, 15 min; series mostly up to 27.7 µM. In a few lines:
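10 nM GPX1 + cpd, 30 min RT; start w/ 1 mM GSH, 0.5 mM cumene hydroperoxide, 0.5 mM NADPH, 100 nM GR, 0.01% BSA; buffer 50 mM Tris-HCl pH 7.5, 2 mM EDTA, 150 mM NaCl; Fl 340/450, 0 & 15 min.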
In general terms: qHTS replaces the single test concentration by a dilution series.
Regarding `C/C=C/C=C/C=C/C(=O)O[C@@H]1C=C(CO)[C@](O)(CO)[C@@]2(C)CCCC(C)(C)[C@H]12`, the Potency result is “inactive”. Take `CC1(C)CC[C@]2(C(=O)O)CC[C@]3(C)C(=CCC4[C@@]5(C)C[C@@H](O)[C@H](O)[C@](C)(CO)C5CC[C@]43C)[C@@H]2[C@@H]1O` (stereo partly specified): the Potency entry was “inactive”. In the case of `CC(C)Oc1ccc(-c2nc(-c3cccc4c3CCC4NCCC(=O)O)no2)cc1C#N` (stereo unspecified) it was “inactive”.

For the compound `O=S(=O)(O)c1ccc(Nc2ncnc3c2ncn3[C@@H]2O[C@H](CO)[C@@H](O)[C@H]2O)cc1`, the Potency entry was “inactive”. The value for `CC(C)(O)C1CC=C(C(=O)OC[C@H]2O[C@@H](OC(=O)C3=CCC(C(C)(C)O)CC3)[C@H](O)[C@@H](O)[C@@H]2O)CC1` (stereo partly specified) was “inactive”; that for `CCC(C)(C)C1CCc2c(sc(NC(=O)c3ccc(Br)cc3)c2C#N)C1` (stereo unspecified) was “inactive”; that for `Fc1ccc(-c2c3cccc(C(F)(F)F)c3nn2Cc2ccc(F)cc2Cl)cc1` was “inactive”.

With `C/C=C1/[C@H](O[C@@H]2O[C@H](CO)[C@@H](O)[C@H](O)[C@H]2O)OC=C2C(=O)O[C@@H]3C[C@@H](C(C)CO)[C@H](COC(=O)C[C@H]21)[C@H]3C` (stereo partly specified), the Potency entry is “inactive”. In the case of `CC(C)=C1CC2[C@](C)(CC[C@@H](OC(=O)C3(C)OC3C)[C@@]2(C)O)CC1=O` (stereo partly specified) it was “inactive”; in that of `C/C=C(\C)C(=O)O[C@H]1C=CC(=O)O[C@H]1/C=C/[C@H](O)[C@@H](C)O`, “inactive”; in that of `CC(=O)O[C@@H]1[C@@H](O)[C@H](C)O[C@@H](O[C@H]2[C@@H]3C=CO[C@@H](O[C@@H]4O[C@H](CO)[C@@H](O)[C@H](O)[C@H]4OC(C)=O)[C@@H]3[C@@]3(CO)O[C@@H]23)[C@@H]1OC(=O)/C=C/c1ccc(O)cc1`, “inactive”.

These data come from PubChem BioAssay (NCATS).
